Where “and” joins values, the source holds several entries; their conditions need not be identical. Equal entries are not always repeated. Inconclusive results are not listed. Entries that show only a call come without a potency. Values without a mark were called inactive. Calls of active or inactive are those of the source. The call rests on the fitted dose curve; in most records, active means well fitted cell-killing curve with a large enough effect in the repeat runs; inconclusive means weak or mixed curves, or effect the other way; inactive means flat fitted curve, though single readings scatter.
assay: qHTS assay to identify small molecule antagonists of the estrogen receptor alpha (ER-alpha) signaling pathway using the BG1 cell line in the presence of 0.1 nM 17-beta-estradiol - cell viability counter screen (AID 1259241); details: VM7Luc4E2 (BG1) viability, CellTiter-Fluor protease, 22 h, 0.1 nM estradiol agonist added; series mostly up to 92.4 µM; activity change, negative = cytotoxicity: at the top concentration; further: nearly all actives have a fitted effect of over 40% in size
Source text: National Center for Advancing Translational Sciences [NCATS]
NIH Chemical Genomics Center [NCGC]
U.S. Environmental Protection Agency [EPA]
National Institutes of Environmental Health Sciences [NIEHS]
National Toxicology Program [NTP]
U.S. Food and Drug Administration [FDA]
Estrogen receptor (ER), a member of the nuclear hormone receptor plays an important role in development, metabolic homeostasis and reproduction. Two subtypes of ER, ER-alpha and ER-beta, have similar expression patterns with some uniqueness in both types. Endocrine disrupting chemicals (EDCs) and their interactions with steroid hormone receptors like ER causes disruption of normal endocrine function. Therefore, it is important to understand the effect of environmental chemicals in ER signaling pathway. For identifying ER antagonists, VM7Luc4E2 cell line was used to screen against Tox21 compound libraries.
VM7Luc4E2 cell line (provided by Denison MS, University of California) endogenously express full-length ER-alpha and is stably transfected with a plasmid containing four estrogen responsive elements (ERE) upstream of a luciferase reporter gene. The current screening for identification of ER-alpha inhibitors against Tox21 compound libraries used lower concentration (0.1 nM) of 17beta-Estradiol as a stimulator. The cytotoxicity of the Tox21 compound libraries against VM7Luc4E2 cell line was tested by measuring live-cell protease activity using CellTiter-Fluor assay in the same wells.
Tox21 Assay Protocol Summary:
VM7Luc4E2 cells were cultured in phenol red free assay medium containing 10% charcoal stripped FBS for 5 days prior to the assay. The cells were dispensed at 4,000 cells/well in 4 uL of assay medium into white wall/solid-bottom 1536-well plates (Corning Life Sciences, Corning, NY) using a Multidrop Combi (ThermoFisher Scientific, Waltham, MA) dispenser. After the assay plates were incubated at 37C and 5% CO2 for 24 hr, 23 nL of compounds dissolved in DMSO, positive controls or DMSO only was transferred to the assay plates by a Pintool station (Kalypsys, San Diego, CA). The transfer of compounds was followed by the addition of 1 uL of 0.1 nM (final concentration) agonist (17beta-Estradiol)/assay medium using a Flying Reagent Dispenser (FRD, Aurora Discovery, San Diego, CA). The plates were incubated at 37C and 5% CO2 for 22 hr. For cytotoxicity assay, 1 uL of CellTiter-Fluor reagent (Promega Corporation, Madison, WI) was added to each well using the FRD and after 30 min incubation at 37C and 5% CO2, The fluorescence intensity was measured using ViewLux plate reader (PerkinElmer, Shelton, CT).
Potency means the concentration at half of the fitted maximal effect.

| Structure (SMILES) | Potency | activity change, negative = cytotoxicity |
| --- | --- | --- |
| COc1cc(C=O)ccc1O | inactive | – |
| CCCCC/C(C=O)=C\c1ccccc1 | inactive | – |
| COCCOCCOC | inactive | – |
| Cc1c(N(C)CS(=O)(=O)O)c(=O)n(-c2ccccc2)n1C | inactive | – |
| CCN(CC)CCOC(=O)c1ccc(N)cc1 | inactive | – |
| CCN1CCCC1=O | inactive | – |
| C[C@]12CC[C@@H]3c4ccc(O)cc4C[C@@H](CCCCCCCCCS(=O)CCCC(F)(F)C(F)(F)F)[C@H]3[C@@H]1CC[C@@H]2O (stereo not given in full) | inactive | – |
| CN(C)Cc1cc(CN(C)C)c(O)c(CN(C)C)c1 | inactive | – |
| NCCNc1cccc2ccccc12 | inactive | – |
| Cc1cccc(C)c1O | inactive | – |
| CCCCCCCCCCCCCC(=O)OC(C)C | inactive | – |
| Cc1ccc(O)c(-n2nc3ccccc3n2)c1 | inactive | – |
| C=C(C)OC(C)=O | inactive | – |
| CC(C)(C)CC(C)(C)c1ccc(O)c(-n2nc3ccccc3n2)c1 | inactive | – |
| Cc1cccc(Nc2cc(Cl)nc(SCC(=O)O)n2)c1C | inactive | – |
| O=C1OC(c2ccc(O)cc2)(c2ccc(O)cc2)c2ccccc21 | inactive | – |
| COc1cc2c(c(OC)c1OC)-c1ccc(OC)c(=O)cc1[C@@H](NC(C)=O)CC2 | inactive | – |
| CCCCCCCCCCCCCCCCCC(=O)OCC(O)CO (stereo not given) | inactive | – |
| C/C=C/c1ccc(O)c(OC)c1 | inactive | – |
| NC(=O)N1c2ccccc2C=Cc2ccccc21 | inactive | – |

| Structure (SMILES) | Potency | activity change, negative = cytotoxicity |
| --- | --- | --- |
| COc1ccc(C(=O)c2ccccc2)c(O)c1 | inactive | – |
| C=CCOC(=O)CC(C)C | inactive | – |
| COC(=O)C1CCC(C(=O)OC)CC1 (stereo not given) | inactive | – |
| CC1=NN(c2ccccc2)C(=O)C1 | inactive | – |
| COc1cc(O)c(C(=O)c2ccccc2)cc1S(=O)(=O)O | inactive | – |
| Cn1cnc2c1c(=O)[nH]c(=O)n2C | inactive | – |
| O=C1CCCCCN1 | inactive | – |
| CC1(C)O[C@@H]2[C@@H](CO[C@@]3(COS(N)(=O)=O)OC(C)(C)O[C@@H]23)O1 | inactive | – |
| OCCCc1ccccc1 | inactive | – |
| Nc1ccc(N=Nc2ccccc2)c(N)n1 | 61.4 µM (active) and 30.6 µM (active) | – |
| Cc1cnc(NC(=O)C2=C(O)c3ccccc3S(=O)(=O)N2C)s1 | – | -4.74% [at 42.5 µM] |
| CCn1cc(C(=O)O)c(=O)c2ccc(C)nc21 | inactive | – |
| CCCCOC(=O)CCCCCCCCC(=O)OCCCC | inactive | – |
| CC(O)COc1ccccc1 (stereo not given) | inactive | – |
| C[C@]12C=CC(=O)C=C1CC[C@@H]1[C@@H]2C(=O)C[C@@]2(C)[C@H]1CC[C@]2(O)C(=O)CO | inactive | – |
| CC(=O)OC/C=C(C)/C=C/C=C(C)/C=C/C1=C(C)CCCC1(C)C | inactive | – |
| c1ccc2[nH]c(-c3cscn3)nc2c1 | inactive | – |
| N[C@@H](Cc1c[nH]c2ccccc12)C(=O)O | inactive | – |
| CCc1cc(C(N)=S)ccn1 | inactive | – |
| COc1ccc(O)cc1 | inactive | – |

— PubChem BioAssay (Tox21)
